# From the supplement of paper PMC10849652
# The full data set covers some 7,900 targets. This sample favours those with a hit. About 0.6% of all pairs of compound and target were hits. Values without a mark were called inactive.
# Compound: CNC(=O)c1ccc(Nc2ncc(C(F)(F)F)c(NCc3nccnc3N(C)S(C)(=O)=O)n2)cc1 [defactinib]
# Assay: log2 fold change, soluble protein after heating vs DMSO (PISA); higher = thermal stabilisation; K562 cells, 10 uM, 30 min; active = over 0.2 and 3.5 SD of the protein, either way, in both replicates (recomputed)
# Summary of the method: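 Aliquots of K562 cells (2×10^6 cells/mL) treated with 10 μM compound for 30 min were heated for 3 min over 48°C-58°C. After pooling and extraction in PBS with 0.5% NP-40 at 4°C, soluble protein from a 21,000xg, 90 min spin was quantified by TMTpro 16plex LC-MS/MS with channel sums equalised. Thermal stability is expressed against control samples, from duplicates, as a log2 fold change.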
# Chain of UniProt P33947 (P33947 whole entry, looked up): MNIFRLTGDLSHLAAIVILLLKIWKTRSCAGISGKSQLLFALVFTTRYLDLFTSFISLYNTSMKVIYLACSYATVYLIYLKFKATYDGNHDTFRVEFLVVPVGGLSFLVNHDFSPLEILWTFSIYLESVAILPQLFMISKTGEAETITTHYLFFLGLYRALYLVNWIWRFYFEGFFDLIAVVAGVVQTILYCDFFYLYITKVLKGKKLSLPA
# Chain of UniProt P20700 (P20700 whole entry, looked up): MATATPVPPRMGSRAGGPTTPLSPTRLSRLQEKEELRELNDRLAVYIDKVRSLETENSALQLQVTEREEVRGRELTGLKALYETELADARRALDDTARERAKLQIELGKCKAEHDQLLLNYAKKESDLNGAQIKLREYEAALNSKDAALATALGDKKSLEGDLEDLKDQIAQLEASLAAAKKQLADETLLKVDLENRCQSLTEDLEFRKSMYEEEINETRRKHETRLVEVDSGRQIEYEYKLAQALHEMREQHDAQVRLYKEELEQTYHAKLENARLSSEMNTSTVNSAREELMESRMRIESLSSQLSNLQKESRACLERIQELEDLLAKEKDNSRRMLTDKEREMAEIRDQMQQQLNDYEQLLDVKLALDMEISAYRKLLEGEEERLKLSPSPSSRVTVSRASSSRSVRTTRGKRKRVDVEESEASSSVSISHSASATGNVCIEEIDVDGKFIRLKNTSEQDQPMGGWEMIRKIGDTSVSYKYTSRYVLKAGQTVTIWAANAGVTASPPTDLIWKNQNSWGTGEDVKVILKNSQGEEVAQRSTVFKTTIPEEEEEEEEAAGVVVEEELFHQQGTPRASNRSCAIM
# Chain of UniProt Q15648 (Q15648 whole entry, looked up): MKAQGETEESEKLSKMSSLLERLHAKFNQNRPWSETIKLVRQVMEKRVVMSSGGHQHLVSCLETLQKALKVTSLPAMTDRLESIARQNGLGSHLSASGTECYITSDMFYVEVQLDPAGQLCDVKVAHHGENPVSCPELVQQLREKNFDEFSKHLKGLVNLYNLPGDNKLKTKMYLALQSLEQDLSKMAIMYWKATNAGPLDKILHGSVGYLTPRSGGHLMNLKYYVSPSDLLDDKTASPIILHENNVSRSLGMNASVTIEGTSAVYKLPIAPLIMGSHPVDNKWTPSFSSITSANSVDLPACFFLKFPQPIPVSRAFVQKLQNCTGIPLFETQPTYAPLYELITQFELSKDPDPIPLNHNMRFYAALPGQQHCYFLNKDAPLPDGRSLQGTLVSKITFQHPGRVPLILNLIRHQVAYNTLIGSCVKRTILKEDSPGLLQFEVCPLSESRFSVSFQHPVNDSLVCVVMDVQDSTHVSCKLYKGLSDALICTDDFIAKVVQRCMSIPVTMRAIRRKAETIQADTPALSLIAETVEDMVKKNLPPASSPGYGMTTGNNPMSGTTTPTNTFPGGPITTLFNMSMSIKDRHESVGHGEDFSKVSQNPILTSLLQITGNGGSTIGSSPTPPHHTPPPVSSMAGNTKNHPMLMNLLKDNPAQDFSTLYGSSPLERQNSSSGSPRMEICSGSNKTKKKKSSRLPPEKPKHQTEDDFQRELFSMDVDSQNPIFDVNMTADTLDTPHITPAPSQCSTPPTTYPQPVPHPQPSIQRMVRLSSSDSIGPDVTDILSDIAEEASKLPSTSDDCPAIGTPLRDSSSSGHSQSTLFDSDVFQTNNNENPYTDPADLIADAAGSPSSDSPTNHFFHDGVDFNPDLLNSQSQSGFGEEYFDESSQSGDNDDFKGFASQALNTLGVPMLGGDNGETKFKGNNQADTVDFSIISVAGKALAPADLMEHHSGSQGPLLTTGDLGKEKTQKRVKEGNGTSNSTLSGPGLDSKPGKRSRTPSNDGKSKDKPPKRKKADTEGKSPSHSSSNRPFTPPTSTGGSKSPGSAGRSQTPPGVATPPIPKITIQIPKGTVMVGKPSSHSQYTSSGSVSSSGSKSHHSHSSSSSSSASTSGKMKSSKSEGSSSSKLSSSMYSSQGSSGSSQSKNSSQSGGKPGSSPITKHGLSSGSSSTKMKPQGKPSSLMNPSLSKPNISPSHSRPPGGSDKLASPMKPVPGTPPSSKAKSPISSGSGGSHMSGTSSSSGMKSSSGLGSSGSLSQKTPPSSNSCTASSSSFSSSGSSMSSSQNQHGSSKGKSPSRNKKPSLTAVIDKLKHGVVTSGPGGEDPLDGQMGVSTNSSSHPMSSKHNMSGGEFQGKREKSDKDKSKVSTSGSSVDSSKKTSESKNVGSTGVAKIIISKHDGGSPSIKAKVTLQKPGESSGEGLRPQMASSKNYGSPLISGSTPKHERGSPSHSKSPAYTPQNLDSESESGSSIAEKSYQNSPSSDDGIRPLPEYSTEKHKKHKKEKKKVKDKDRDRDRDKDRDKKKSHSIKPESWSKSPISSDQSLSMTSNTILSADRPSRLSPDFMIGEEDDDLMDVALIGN
# Chain of UniProt Q9UIQ6 (Q9UIQ6 whole entry, looked up): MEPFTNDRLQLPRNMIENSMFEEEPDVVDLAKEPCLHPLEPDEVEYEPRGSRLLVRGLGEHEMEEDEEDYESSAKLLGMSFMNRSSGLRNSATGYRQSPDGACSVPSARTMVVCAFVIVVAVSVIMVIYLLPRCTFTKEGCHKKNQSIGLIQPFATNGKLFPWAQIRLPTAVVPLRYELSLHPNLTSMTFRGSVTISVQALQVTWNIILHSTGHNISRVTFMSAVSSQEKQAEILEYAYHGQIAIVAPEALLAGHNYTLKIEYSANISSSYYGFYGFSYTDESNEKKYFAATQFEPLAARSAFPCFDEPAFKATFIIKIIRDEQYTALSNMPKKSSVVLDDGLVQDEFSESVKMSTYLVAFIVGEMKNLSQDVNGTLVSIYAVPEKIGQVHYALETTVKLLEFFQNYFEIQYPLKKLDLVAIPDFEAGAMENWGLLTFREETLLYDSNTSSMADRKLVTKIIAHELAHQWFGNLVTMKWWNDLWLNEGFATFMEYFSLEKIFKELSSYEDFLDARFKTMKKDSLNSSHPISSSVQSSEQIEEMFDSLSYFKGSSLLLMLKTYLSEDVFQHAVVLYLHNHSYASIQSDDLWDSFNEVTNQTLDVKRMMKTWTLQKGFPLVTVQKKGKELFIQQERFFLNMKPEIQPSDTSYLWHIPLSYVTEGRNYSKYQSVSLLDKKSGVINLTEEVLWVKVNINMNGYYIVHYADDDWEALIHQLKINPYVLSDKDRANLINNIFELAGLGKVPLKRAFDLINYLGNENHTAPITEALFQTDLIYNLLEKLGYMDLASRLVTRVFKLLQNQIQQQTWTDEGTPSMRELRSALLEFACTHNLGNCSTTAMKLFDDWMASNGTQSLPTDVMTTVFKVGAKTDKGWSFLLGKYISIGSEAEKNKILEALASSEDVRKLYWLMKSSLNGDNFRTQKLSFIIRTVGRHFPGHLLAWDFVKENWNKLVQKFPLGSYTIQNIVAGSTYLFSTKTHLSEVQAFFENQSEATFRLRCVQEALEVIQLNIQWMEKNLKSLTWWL
# Chain of UniProt P32019 (P32019 whole entry, looked up): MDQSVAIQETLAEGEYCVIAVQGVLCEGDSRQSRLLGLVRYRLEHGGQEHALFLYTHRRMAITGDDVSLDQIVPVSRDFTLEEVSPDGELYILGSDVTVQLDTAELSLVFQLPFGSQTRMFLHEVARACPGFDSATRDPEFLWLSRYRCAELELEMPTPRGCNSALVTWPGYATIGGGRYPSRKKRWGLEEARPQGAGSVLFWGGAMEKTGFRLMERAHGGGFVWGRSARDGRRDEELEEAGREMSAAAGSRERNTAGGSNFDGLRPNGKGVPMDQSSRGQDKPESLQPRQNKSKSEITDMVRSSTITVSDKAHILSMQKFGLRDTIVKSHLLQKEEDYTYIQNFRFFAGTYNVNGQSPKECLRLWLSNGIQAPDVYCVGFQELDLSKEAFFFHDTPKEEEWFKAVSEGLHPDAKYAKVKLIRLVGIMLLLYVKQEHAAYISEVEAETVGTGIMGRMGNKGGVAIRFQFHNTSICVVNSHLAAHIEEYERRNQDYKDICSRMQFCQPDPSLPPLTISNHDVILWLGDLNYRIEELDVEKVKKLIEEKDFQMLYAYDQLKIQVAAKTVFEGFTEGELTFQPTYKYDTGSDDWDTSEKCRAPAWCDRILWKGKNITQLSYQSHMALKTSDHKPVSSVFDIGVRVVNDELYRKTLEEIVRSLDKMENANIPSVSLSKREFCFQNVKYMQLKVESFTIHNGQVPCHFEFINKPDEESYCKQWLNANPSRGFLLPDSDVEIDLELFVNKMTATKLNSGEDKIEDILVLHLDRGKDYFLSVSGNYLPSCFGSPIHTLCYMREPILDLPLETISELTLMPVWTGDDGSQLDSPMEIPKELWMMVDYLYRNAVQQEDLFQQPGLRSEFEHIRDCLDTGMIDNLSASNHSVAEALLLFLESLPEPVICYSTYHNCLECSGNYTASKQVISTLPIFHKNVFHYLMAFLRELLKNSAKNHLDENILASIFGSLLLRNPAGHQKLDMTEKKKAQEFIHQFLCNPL
# Chain of UniProt Q9Y496 (Q9Y496 whole entry, looked up): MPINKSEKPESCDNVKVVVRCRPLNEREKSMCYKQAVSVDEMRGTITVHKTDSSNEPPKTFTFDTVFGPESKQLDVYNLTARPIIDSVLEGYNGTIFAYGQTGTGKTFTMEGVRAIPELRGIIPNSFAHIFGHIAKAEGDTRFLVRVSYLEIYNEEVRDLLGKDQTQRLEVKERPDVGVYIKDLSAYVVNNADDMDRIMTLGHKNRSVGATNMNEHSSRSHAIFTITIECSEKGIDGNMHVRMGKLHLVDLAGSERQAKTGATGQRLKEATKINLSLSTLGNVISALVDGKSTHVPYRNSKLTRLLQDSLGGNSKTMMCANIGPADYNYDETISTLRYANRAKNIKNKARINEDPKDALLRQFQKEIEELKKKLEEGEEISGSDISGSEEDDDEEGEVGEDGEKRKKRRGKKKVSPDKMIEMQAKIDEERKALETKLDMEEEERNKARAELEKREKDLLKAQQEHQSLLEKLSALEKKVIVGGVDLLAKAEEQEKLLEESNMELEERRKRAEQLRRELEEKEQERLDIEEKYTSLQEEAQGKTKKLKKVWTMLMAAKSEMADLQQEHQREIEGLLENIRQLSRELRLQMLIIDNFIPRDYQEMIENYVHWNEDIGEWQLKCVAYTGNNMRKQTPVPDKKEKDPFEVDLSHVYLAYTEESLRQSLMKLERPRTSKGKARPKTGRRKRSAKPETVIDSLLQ
row,Target,log2 fold change
1,KDM3B (UniProt Q7LBC6),-0.161
2,MAP2K7 isoform 4 (UniProt O14733),-0.012
3,MIEF1 (UniProt L0R8F8),-0.003
4,MARCKSL1 (UniProt P49006),0.007
5,MEPCE (UniProt Q7L2J0),-0.192
6,MCUR1 (UniProt Q96AQ8),-0.047
7,MED1 (UniProt Q15648),-0.005
8,LNPEP (UniProt Q9UIQ6),-0.054
9,IPO7 (UniProt O95373),-0.163
10,LMNB1 (UniProt P20700),-0.166
11,MAGEC2 (UniProt Q9UBF1),-0.056
12,KDELR2 (UniProt P33947),-0.004
13,INTS7 (UniProt Q9NVH2),-0.096
14,LMBRD2 (UniProt Q68DH5),-0.01
15,INPP5B (UniProt P32019),0.112
16,IRF2BPL (UniProt Q9H1B7),-0.038
17,KIF3A (UniProt Q9Y496),0.013
18,LNPK (UniProt Q9C0E8),0.009
19,LEO1 (UniProt Q8WVC0),-0.211
20,MCU (UniProt Q8NE86),-0.043
21,MAP1LC3B2 (UniProt A6NCE7),-0.015
22,MAST4 (UniProt O15021),-0.149
23,ILK (UniProt Q13418),0
